Screening data from PubChem.
Most compounds without a hit are left out; they make up all but 8.7% or so of the library.
Sfp inh = blocks B. subtilis Sfp PPTase activity | Q9F4F7 | Biochemical Sfp PPTase activity, qHTS | Potency, µM, for inactives: largest response in the series, negative = inhibition, actives largely listed as inhibitors | 3.5% of 310,000 active | AID 1490;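 also: the enzyme is Sfp with the accession as filed and its product quenches rhodamine fluorescence; 0% = enzyme reaction without inhibitor and -100% = no enzyme wells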
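Buffer: 50 mM Hepes-Na pH 7.6, 10 mM MgCl2, 0.01% Nonidet P-40, 0.01% BSA. Enzyme 15 nM, pre-exposed to compound 15 min; substrates then added and fluorescence change tracked over 30 min.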
ALOX12 inh = ALOX12 (human) lipoxygenase inhibition | Potency, µM (titrated, usually from 108 µM), inactives show at the top dose activity change, negative = inhibition, usual class: inhibitors | 1.1% of 580,000 active | P18054 | purified 12hLO, xylenol orange hydroperoxide absorbance | AID 1671190; also: % is scaled to controls: 0 for no effect and ±100 for the full control effect
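Purified human 12hLO at 150 nM in 25 mM Hepes, 0.01% Triton X-100, pH 7.0, preincubated 15 min at room temperature with compound. Reaction started with 40 uM arachidonic acid, 30 min at room temperature. Hydroperoxide measured by Fe-xylenol orange, 573/405 nm absorbance ratio.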
BAZ2B block = inhibitors of human BAZ2B bromodomain; Potency, µM (top dose mostly 114 µM), inactives show at the highest dose activity change, negative = inhibition, actives largely listed as inhibitors; Q9UIF8; 4.4% of 360,000 active; AlphaScreen BAZ2B-H3K14Ac peptide displacement; also: % is scaled to controls: 0 for no effect and ±100 for the full control effect; nearly all actives have a fitted effect of over 60% in size
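Protein-peptide AlphaScreen: BAZ2B 50 nM, b-H3K14Ac 50 nM, 1x PBS pH 7.4 + 0.01% Tween-20. Preincubation 30 min RT; cpd 30 min RT (top 110 uM); beads 20 min RT, light-protected.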
JMJD2A Tudor = inhibitors of human JMJD2A Tudor domain. O75164. AlphaScreen JMJD2A-Tudor / H3K4me3 peptide binding. Potency, µM (highest dose often 114 µM), for inactives: top-dose activity change, negative = inhibition, hits mostly inhibitors. 4.4% of 390,000 active; also: % is scaled to controls: 0 for no effect and ±100 for the full control effect; nearly all actives have a fitted effect of over 50% in size
Target sequence (O75164 whole entry, looked up, the tested form may be a part): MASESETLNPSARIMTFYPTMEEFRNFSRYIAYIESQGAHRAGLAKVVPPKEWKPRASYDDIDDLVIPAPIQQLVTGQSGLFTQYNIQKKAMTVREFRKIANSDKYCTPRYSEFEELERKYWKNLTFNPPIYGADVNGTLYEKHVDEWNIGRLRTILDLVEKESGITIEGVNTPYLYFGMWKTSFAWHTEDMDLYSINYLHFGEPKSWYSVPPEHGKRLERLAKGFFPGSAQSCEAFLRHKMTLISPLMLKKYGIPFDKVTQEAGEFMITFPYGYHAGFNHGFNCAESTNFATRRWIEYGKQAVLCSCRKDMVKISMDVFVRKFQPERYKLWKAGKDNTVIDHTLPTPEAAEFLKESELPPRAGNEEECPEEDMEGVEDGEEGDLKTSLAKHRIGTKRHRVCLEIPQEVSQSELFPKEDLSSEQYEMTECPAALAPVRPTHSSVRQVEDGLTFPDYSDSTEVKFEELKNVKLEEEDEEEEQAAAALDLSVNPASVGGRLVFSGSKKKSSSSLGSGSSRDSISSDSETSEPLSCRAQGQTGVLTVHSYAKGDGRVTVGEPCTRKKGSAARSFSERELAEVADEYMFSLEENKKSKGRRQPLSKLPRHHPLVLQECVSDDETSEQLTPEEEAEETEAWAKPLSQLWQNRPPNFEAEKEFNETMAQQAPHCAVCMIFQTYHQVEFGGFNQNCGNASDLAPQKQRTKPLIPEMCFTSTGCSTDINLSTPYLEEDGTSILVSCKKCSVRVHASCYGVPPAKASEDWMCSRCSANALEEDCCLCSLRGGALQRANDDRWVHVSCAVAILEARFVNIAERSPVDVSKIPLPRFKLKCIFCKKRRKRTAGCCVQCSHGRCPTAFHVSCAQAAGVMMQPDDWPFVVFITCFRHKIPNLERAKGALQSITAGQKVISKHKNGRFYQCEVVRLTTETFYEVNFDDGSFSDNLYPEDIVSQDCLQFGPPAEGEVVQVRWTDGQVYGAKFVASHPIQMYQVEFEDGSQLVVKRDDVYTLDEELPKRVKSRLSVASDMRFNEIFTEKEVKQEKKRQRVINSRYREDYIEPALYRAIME
G9a block = blocks human histone lysine methyltransferase G9a; Q96KQ7; G9a H3K9 monomethylation, AlphaScreen, 2 h; Potency, µM (titrated, usually from 102 µM), inactives show at the top dose activity, negative = inhibition, usual class: inhibitors; 8.8% of 350,000 active; AID 504332; also: % is scaled to controls: 0 for no effect and ±100 for the full control effect; nearly all actives have a fitted effect of over 75% in size
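Compounds were preincubated with 20 nM G9a for 15 min, after which biotinylated H3K9 peptide (500 nM) and SAM (20 uM) started a 2 h room-temperature reaction. Monomethylated product was quantified by antibody-based AlphaScreen chemiluminescence.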
HP1b chromo inh = HP1-beta chromodomain-methylated histone interaction inhibition. P83916. AlphaScreen HP1-beta / biotin-H3K9me3 peptide binding. Potency, µM (series often up to 114 µM), without a hit: at the top dose activity change, negative = inhibition, hits mostly inhibitors. 0.56% of 390,000 active. AID 540317; also: nearly all actives have a fitted effect of over 70% in size
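AlphaScreen: HP1-beta (50 nM) preformed 30 min with biotin-H3(1-18)K9me3 peptide (50 nM) in PBS pH 7.4, 0.01% Tween-20. Compound added for 30 min at RT, then streptavidin donor/nickel chelate acceptor beads (10 ug/mL) for 30 min.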
* = called active by the depositor; ? = inconclusive; · = not tested or not shown; [ ] = another dose, or the depositor's remark. Calls follow the shape of the dose curve; as a rule, active = well fitted curve in the direction sought with a large enough effect; inconclusive = small, poorly fitted or top-dose-only effect, or another doubt; inactive = no such curve, though single readings can be large; an effect the other way counts as inactive or inconclusive. Potency is read from the fitted curve at half-maximal effect.

SMILES | Sfp inh | ALOX12 inh | BAZ2B block | JMJD2A Tudor | G9a block | HP1b chromo inh
CN1CCC(=NNC(=O)C(=O)NCc2ccccc2)CC1 | 1% | 24% | -1% | -9% | 40µM* | 17%
CCCC1(CCC)NC(=O)N(Cc2nc3ccccc3nc2C)C1=O | · | -7% | · | · | · | ·
COCCNC(=S)N/N=C(\C)CCc1ccc2c(c1)OCO2 | 40µM* | 282% | -39% | -30% | 50µM* | -4%
CCC(C)c1ccc(S(=O)(=O)N2CCN(C(C)CC(=O)O)CC2)cc1 (centres undefined) | -8% | -6% | · | 3.5µM* | 7.1µM* | -27%
CCOCCCN1CN(Cc2ccco2)CNC1=S | 40µM* | -26% | -25% | -8% | 16µM* | -8%
Nc1ccccc1C(=O)N(Cc1ccccc1)Cc1ccccc1 | 27% | 0% | 0% | -5% | 12%[59 µM] | 15%
COCCOc1ccc(C(=O)/C=C/c2cc(OC)c(OC)c(OC)c2)cc1 | · | 10% | · | · | · | ·
CC(=O)C1=C(C)NC(=S)NC1c1ccc(F)cc1 (centres undefined) | · | -9% | · | · | · | ·
Cn1ncc([N+](=O)[O-])c1C(=O)Nc1ccn(Cc2ccccc2F)n1 | 11% | 3% | -28% | -16% | 21%[59 µM] | 19%
CC(C)CC(NC(N)=O)C(=O)OCC(=O)Nc1ccc(OC(F)F)cc1 (centres undefined) | 18% | -14% | -9% | 40µM* | -7% | 3%
O=C1Nc2ccccc2C12CN(Cc1ccsc1)C2 | · | 6%[12.5 µM] | · | · | · | ·
CNC(=O)N1CCCCCCNC(=O)[C@@H]2CCCC[C@@H]21 | · | 30% | · | · | · | ·
CCc1cc2c(Sc3ccc(C(F)(F)F)cn3)ncnc2s1 | · | -4% | · | · | · | ·
Cc1oc(-c2cccs2)nc1CC(=O)N1CCOCC1 | · | 21% | · | · | · | ·
Brc1ccc2ncnc(Nc3ccc(N4CCOCC4)cc3)c2c1 | -2% | -16% | 45µM* | ? | -44%[12.7 µM] | -31%
OCCNc1nc(Nc2ccccc2)nc2ccccc12 | -3% | -120% | 4% | -31% | ? | 18%
COc1cc(C)c(NC(=O)CC2CC3CCC2C3)cc1OC (centres undefined) | · | 1% | · | · | · | ·
C=CCOc1c(Br)cc(CNn2cn[nH]c2=S)cc1OC | -10% | -11% | -11% | 79µM* | -131%[59 µM] | 22%
O=C([C@@H]1C[C@H](Oc2cccnc2)CN1C(=O)c1nccc2ccccc12)N1CCOCC1 | · | 6% | · | · | · | ·
O=C(CCn1c2c(c3ccccc31)CCCC2)NNC(=O)c1ccc([N+](=O)[O-])cc1 | -10% | -16% | -36% | -32% | 16µM* | -5%
O=C(c1ccc2ncccc2c1)N1CCCN(c2cc(-c3ccc(Cl)cc3)[nH]n2)CC1 | · | 20% | · | · | · | ·
C[C@H]1[C@@H]2[C@@H](O)C([C@H](C)C(=O)NCc3cccs3)CC[C@@]2(C)CC[C@@H]1NC(=O)Cc1ccccc1 (some centres undefined) | · | 17% | · | · | · | ·
COc1ccccc1C(=O)NCC(=O)NC(C)c1ccc(-n2ccnc2)cc1 (centres undefined) | 3% | 3% | -2% | -20% | 10µM* | 10%
COc1cc(C(=O)NC(=S)Nc2ccccc2[N+](=O)[O-])cc(OC)c1OC | 79µM* | ? | ? | 28µM* | ? | ?
COCCn1ncc(N2CCC(C(=O)N3CCC(N(C)Cc4cccc(Cl)c4)CC3)C2)cc1=O (centres undefined) | · | -5% | · | · | · | ·
O=c1[nH]c(Nc2ccccc2)cc2ccccc12 | -3% | ? | -6% | ? | 25%[0.501 µM] | 15%
CCOC(=O)c1c(-c2ccc(Cl)cc2)csc1NC(=O)CNCc1ccco1 | 50µM* | -1% | 40µM* | 45µM* | -132%[59 µM] | ?
Cc1ccc(S(=O)(=O)/N=C(/NC(=S)Nc2ccccc2)c2ccccc2)cc1 | -15% | ? | 6% | -13% | ? | -10%
O=C(COc1ccccc1O)NNc1ccccc1 | 7% | -29% | -4% | 2% | 16µM* | 40%
